The subject of assay [1] is Wnt5a (protein binding on small-molecule microarray). As to the kind of experiment: Wnt5a binders on small-molecule microarray, primary screen, biophysical, 635/667 nm fluorescence (AID 1142).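 Further: fluorescence read at 667 nm with signal to noise per printed feature.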 To be noted: 635 nm fluorescence, higher = more signal.
Assay [2] in a line: cell viability in Huh7 cells, primary screen, cytotoxicity control for HCV replication inhibitor project, CellTiter-Glo luminescence, basal, 48 h (AID 1143).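 Further: Huh7 hepatoma cells carrying a hepatitis C replication reporter with no stimulus; test concentration not given here.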 The settings on record: Huh7 HCV replicon, higher = more signal, called active from +8 up or from −8 down.
Assay [3] can be described thus: P. aeruginosa biofilm formation inhibitors, primary screen, PAO1 strain, BacTiter-Glo luminescence, LB-PBS (AID 1144). The settings on record: 12 h, higher = more signal.
The nature of assay [4]: CREB reporter modulators without forskolin, primary screen, cell-based, PC12, CRE-LacZ reporter, unstimulated (AID 1145). To be noted: no forskolin, luminescence, 4.5 h, higher = more signal, called active from +8 up or from −8 down.
A short description of assay [5]: CREB reporter modulators under forskolin, primary screen, cell-based, PC12, CRE-LacZ reporter, forskolin-stimulated (AID 1146).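 Further: PC12 cells with 6xCRE LacZ reporter stimulated by forskolin 10 µM; beta-galactosidase reporter signal reflecting CREB driven transcription.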 The settings on record: luminescence, 4.5 h, higher = more signal, called active from +8 up or from −8 down.
Assay [6] deals with Streptavidin (Streptomyces avidinii) (UniProt P22629). As to the kind of experiment: streptavidin binders on small-molecule microarray, primary screen, artefact control for SMM compound annotation, biophysical, 635/667 nm fluorescence (AID 1147).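 Further: signal reflects streptavidin binding to arrayed compounds as a control protein.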 To be noted: streptavidin binding, higher = more signal.
Chain of Streptavidin (Streptomyces avidinii) (P22629 whole entry, looked up): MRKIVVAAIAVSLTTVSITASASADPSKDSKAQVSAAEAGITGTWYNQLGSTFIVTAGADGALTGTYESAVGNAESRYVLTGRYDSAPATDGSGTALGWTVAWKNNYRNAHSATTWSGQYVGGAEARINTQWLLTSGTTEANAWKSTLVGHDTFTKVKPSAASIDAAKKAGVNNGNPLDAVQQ
Assay [7] in a line: small-molecule binders of probe aInhba, primary screen, biochemical, small-molecule microarray, 635/667 nm fluorescence (AID 1148).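 Further: score merges 667nm spot fluorescence with signal-to-noise for antibody binding to printed compounds.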 To be noted: higher = more signal.
Assay [8] addresses Torsin-1A (Homo sapiens) (UniProt O14656). As to the kind of experiment: torsin A binders from cell lysate, primary screen, small-molecule microarray, wild-type, 635/667 nm (AID 1149). The settings on record: COS7 hTOR1A-WT lysate, 635 nm fluorescence, higher = more signal.
Assay [9] has the same target. As to the kind of experiment: small-molecule binders of mutant TOR1A in lysate, primary screen, cell lysate, small-molecule microarray, COS7 lysate, 635/667 nm fluorescence (AID 1150).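 Further: score pools 667 nm emission and signal to noise measuring lysate protein binding.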 To be noted: COS7 hTOR1A mutant lysate, 635 nm fluorescence, higher = more signal.
For assay [10], the system named is Sonic hedgehog protein (Shh). Kind of assay: small-molecule binders of Shh protein, primary screen, biochemical, small-molecule microarray, 635/667 nm fluorescence (AID 1151).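 Further: Shh protein binding to compounds spotted on small-molecule microarray slides; score combines spot fluorescence intensity with signal-to-noise across triplicate slides.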 To be noted: small-molecule microarray binding, 635 nm fluorescence; higher = more signal.
Assay [11] can be described thus: E. coli DRC41 culture turbidity changes, primary screen, E. coli filamentation inducer project, strain DRC41, OD650, 48 h (AID 1152).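 Further: E. coli MC1000 strain DRC41 lacking acrAB efflux pump and sulA.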 The settings on record: E. coli DRC41 (acrAB sulA), higher = more signal, called active from +8 up or from −8 down.
A short description of assay [12]: small-molecule binders of probe aLefty1, primary screen, biochemical, small-molecule microarray, 635/667 nm fluorescence (AID 1153).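 Further: score merges spot fluorescence with signal-to-noise ratio from the scanned slide images.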 The settings on record: higher = more signal.
Assay [13] is described as follows: PSAC antagonists in infected red cells, primary screen, cell-based, P. falciparum Indochina, OD700, 1 h (AID 1154). The settings on record: P. falciparum Indochina infected RBC osmotic lysis, higher = more signal, called active from +8 up or from −8 down.
Assay [14] can be described thus: PSAC antagonists in infected red cells, primary screen, cell-based, P. falciparum Indochina, OD700, 2 h (AID 1155).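 Further: lysis reports solute entry through the parasite surface anion channel PSAC; channel blockers reduce lysis of infected cells.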 The settings on record: P. falciparum Indochina infected erythrocytes, osmotic lysis OD700; higher = more signal, called active from +8 up or from −8 down.
Assay [15] is described as follows: osmotic lysis modulators in infected erythrocytes, primary screen, PSAC antagonist project, cell-based, P. falciparum Indochina, OD700, 3 h (AID 1156). The settings on record: higher = more signal, called active from +8 up or from −8 down.
The nature of assay [16]: PSAC antagonists in infected red cells, primary screen, cell-based, P. falciparum Indochina, OD700, 18 h (AID 1157). To be noted: P. falciparum Indochina infected erythrocytes, osmotic lysis OD700, 18 h; higher = more signal, called active from +8 up or from −8 down.
The nature of assay [17]: modulators of S6 phosphorylation in cells, primary screen, cell-based, A549, cytoblot, luminescence, serum-stimulated (AID 1158).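 Further: serum-stimulated A549 lung adenocarcinoma cells; signal is phosphorylated S6 detected by cytoblot immunostaining with HRP secondary.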 The settings on record: A549 phospho-S6 cytoblot, 5 h, higher = more signal.
Assay [18] has as its target NADPH oxidase 2 (Homo sapiens) (UniProt P04839). As to the kind of experiment: NOX2-dependent H2O2 signal modulators, primary screen, NOX inhibitor project, cell-based, HEK293-NOX2, PMA-stimulated, Amplex Red fluorescence (AID 1159). Further: test concentration not given here. The settings on record: 45 min, higher = more signal, called active from +8 up or from −8 down.
The target of assay [19] is NADPH oxidase 4 (Homo sapiens) (UniProt Q9NPH5). As to the kind of experiment: NOX4-dependent H2O2 signal modulators, primary screen, NOX inhibitor project, cell-based, HEK293-NOX4, tetracycline-induced, Amplex Red fluorescence (AID 1160). To be noted: 45 min, higher = more signal, called active from +8 up or from −8 down.
Chain of NADPH oxidase 4 (Homo sapiens) (Q9NPH5 whole entry, looked up): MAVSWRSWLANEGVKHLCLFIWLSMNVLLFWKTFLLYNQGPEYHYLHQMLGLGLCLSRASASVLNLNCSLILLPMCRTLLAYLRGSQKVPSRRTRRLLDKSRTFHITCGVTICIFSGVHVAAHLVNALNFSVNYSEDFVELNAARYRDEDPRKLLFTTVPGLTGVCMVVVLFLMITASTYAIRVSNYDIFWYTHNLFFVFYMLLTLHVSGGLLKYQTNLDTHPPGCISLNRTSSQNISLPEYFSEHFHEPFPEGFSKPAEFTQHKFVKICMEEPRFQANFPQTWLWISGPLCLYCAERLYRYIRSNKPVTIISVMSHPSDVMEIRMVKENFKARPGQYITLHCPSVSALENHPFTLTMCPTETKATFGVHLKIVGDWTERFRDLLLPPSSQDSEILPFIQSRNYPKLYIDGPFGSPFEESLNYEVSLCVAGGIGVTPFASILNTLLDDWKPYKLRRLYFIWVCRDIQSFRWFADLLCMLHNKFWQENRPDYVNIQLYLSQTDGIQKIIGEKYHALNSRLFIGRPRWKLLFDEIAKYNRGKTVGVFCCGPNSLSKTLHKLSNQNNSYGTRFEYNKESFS
Assay [20] addresses NADPH oxidase 5 (Homo sapiens) (UniProt Q96PH1). Kind of assay: NOX5-dependent H2O2 signal modulators, primary screen, NOX inhibitor project, cell-based, HEK293-NOX5, Amplex Red fluorescence (AID 1161). To be noted: HEK293-NOX5, ionomycin, 45 min, higher = more signal.

Structures are written as SMILES. Activity calls are given as the source filed them. Unless noted, how the calls were made is not given here.

We go through four compounds from PubChem BioAssay.

Chain of NADPH oxidase 5 (Homo sapiens) (Q96PH1 whole entry, looked up): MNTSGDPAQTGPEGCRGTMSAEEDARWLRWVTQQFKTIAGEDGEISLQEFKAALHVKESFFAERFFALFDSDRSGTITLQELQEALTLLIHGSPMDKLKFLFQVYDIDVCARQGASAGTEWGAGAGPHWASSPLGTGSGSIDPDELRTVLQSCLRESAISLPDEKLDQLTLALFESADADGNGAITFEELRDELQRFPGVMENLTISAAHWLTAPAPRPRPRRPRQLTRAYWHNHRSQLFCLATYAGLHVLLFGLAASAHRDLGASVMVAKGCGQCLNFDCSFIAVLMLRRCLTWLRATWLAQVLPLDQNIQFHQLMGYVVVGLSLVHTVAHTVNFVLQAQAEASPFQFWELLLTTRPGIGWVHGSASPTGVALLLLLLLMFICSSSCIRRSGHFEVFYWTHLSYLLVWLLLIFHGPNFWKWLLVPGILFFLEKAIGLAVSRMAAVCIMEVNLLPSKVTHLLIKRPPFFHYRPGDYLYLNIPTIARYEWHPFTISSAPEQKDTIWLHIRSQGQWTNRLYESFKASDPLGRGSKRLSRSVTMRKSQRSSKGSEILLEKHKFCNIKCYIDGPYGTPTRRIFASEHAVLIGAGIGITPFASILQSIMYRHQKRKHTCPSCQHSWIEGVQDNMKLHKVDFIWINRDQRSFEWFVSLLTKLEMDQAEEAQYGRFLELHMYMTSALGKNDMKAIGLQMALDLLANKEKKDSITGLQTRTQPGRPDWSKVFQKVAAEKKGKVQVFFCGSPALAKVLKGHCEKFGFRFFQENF
Chain of Torsin-1A (Homo sapiens) (O14656 whole entry, looked up): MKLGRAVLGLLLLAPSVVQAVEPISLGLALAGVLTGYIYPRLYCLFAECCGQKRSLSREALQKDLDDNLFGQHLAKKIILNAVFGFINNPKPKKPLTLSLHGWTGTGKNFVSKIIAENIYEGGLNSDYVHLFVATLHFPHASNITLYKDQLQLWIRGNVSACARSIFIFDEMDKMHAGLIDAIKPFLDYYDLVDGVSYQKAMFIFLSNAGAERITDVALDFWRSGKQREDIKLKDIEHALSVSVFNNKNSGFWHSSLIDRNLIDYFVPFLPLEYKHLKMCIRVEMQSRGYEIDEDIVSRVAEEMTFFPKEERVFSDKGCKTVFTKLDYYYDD
Chain of NADPH oxidase 2 (Homo sapiens) (P04839 whole entry, looked up): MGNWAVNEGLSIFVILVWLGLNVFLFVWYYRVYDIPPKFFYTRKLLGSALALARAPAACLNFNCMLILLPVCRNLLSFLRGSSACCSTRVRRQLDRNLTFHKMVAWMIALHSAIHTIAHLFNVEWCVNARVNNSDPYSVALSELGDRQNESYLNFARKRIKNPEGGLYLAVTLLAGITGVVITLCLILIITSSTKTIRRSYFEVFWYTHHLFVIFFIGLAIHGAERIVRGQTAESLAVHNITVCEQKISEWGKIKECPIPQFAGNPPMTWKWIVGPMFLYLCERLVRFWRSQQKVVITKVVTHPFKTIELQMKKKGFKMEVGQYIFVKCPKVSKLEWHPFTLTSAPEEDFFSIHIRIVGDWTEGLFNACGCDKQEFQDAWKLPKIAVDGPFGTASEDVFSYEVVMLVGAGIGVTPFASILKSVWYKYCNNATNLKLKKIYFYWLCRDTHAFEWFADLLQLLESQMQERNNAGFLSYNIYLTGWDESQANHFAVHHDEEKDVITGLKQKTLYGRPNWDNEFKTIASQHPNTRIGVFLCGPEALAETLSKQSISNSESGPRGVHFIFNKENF

In the case of `Cc1ccc(N2C(=O)c3ccccc3[C@](C)(C(=O)NCc3ccccc3)[C@@H]2c2ccc(CO)cc2)nc1`, the composite z-score in assay [1] amounted to 0.135; in assay [6] it was 0.0831; in [7], 0.0561; in the assay with Torsin-1A (Homo sapiens) [8], 0.197; with Torsin-1A (Homo sapiens) [9] it was 0.185; in assay [10], 0.547. The compound also registered a composite z-score in assay [12] of 0.205. In addition, the z-score in assay [2] was -2.21 (inactive); in assay [3] it was 0.493 (inactive); in assay [4], 0.351 (inactive); in assay [5], -1.32 (inactive); in assay [11] it was 0.465 (inactive); in [13] it was 2.01 (inactive). Besides, the z-score in assay [14] was 0.161 (inactive); in [15], 0.385 (inactive); in assay [16], 0.305 (inactive); in [17], 0.389; in assay [18], 0.37 (inactive); in assay [19] it was -1.75 (inactive). In [20], this compound displayed a z-score of -0.583.

For the compound `CC(C)CCC[C@@H](C)[C@H]1CC[C@@]2(C)C3=C(CC[C@]12C)[C@@]1(C)CC[C@H](OC(=O)c2ccccc2)C(C)(C)C1CC3` (stereo not given in full), the composite z-score in [1] was 0.0964; in assay [6], 0.18; in assay [7], -0.178; in the assay with Torsin-1A (Homo sapiens) [8], 0.316; with Torsin-1A (Homo sapiens) [9] it was 0.171; in assay [10], 0.364. In assay [12], the composite z-score turned out to be 0.0939. In addition, the z-score in assay [2] was -1.16 (inactive); in [3], -1.65 (inactive); in assay [4] it was 0.581 (inactive); in assay [5], -0.653 (inactive); in [11], 2.94 (inactive); in assay [13], -0.44 (inactive). In addition, the z-score was -0.47 (inactive) in assay [14]; -0.414 (inactive) in assay [15]; -1.26 (inactive) in assay [16]; 1.64 in assay [17]; -0.898 (inactive) in assay [18]; 0.288 (inactive) in [19]. The compound also returned a z-score in [20] of 0.465.

On to `COCCCNC(=O)[C@@H]1c2ccccc2C(=O)N(C2Cc3ccccc3C2)[C@H]1c1ccc(CO)cc1`, for which the composite z-score in [1] is -0.0499; in assay [6], -0.449; in assay [7], 0.208; with Torsin-1A (Homo sapiens) [8] it was 0.717; with Torsin-1A (Homo sapiens) [9], -0.184; in assay [10], 0.457. Besides, the composite z-score in [12] is -0.0603. Moreover, the z-score in assay [2] was 0.646 (inactive); in assay [3] it was 0.48 (inactive); in assay [4], -0.619 (inactive); in assay [5] it was -0.67 (inactive); in [11], 0.748 (inactive); in [13], 3.1 (inactive). Further, the z-score is 1.18 (inactive) in assay [14]; 0.65 (inactive) in assay [15]; 0.476 (inactive) in assay [16]; -0.256 in assay [17]; -0.193 (inactive) in [18]; 0.444 (inactive) in assay [19]. For the same compound, the z-score in assay [20] was -0.0459.

`C=C(/C(=C/C[C@@H](OC(C)=O)c1ccc(OCCO)cc1)c1cc(C(=O)OC)ccc1OC)C(C)C`: the composite z-score in assay [1] was -0.0426; in assay [6] it was -0.124; in assay [7], 0.167; with Torsin-1A (Homo sapiens) [8] it was 0.856; with Torsin-1A (Homo sapiens) [9], 0.693; in assay [10], 1.41. Moreover, the composite z-score in assay [12] came to 0.0794. In addition, the z-score in [2] is -2.02 (inactive); in [3], 1.03 (inactive); in assay [4] it was 3.85 (inactive); in assay [5] it was -0.27 (inactive); in assay [11] it was -0.2 (inactive); in assay [13], 8.16 (active). The z-score in [14] was 1.11 (inactive); in assay [15], 1.24 (inactive); in assay [16], 0.774 (inactive); in [17], -0.219; in [18], -0.323 (inactive); in [19], -0.645 (inactive). The same compound registered a z-score in assay [20] of -1.87.
